ATG4B inh: blocks human ATG4B protease cleavage of LC3 substrate; ATG4B cleavage of LC3-PLA2, NBD-HPC fluorescence, 1 h; inhibition, % at 8.33 µM; actives 0.51% (n = 340,000); AID 504462; in the data active means inhibition above about 40%
Target sequence (Q9Y4P1 whole entry, looked up): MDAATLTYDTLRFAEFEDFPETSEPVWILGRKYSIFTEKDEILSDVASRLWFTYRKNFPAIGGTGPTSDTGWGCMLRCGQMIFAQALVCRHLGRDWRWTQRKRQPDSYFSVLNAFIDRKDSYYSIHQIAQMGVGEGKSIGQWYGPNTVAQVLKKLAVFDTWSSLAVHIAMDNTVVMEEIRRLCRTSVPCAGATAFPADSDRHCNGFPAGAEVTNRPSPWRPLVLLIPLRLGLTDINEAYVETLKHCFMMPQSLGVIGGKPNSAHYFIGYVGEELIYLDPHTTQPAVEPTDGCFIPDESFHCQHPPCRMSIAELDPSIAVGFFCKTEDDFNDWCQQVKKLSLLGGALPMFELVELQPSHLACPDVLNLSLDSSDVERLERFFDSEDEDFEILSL
MEKK3 PB1 HTS: modulators (inhibitors or enhancers) of MEK5 binding to human MEKK3 PB1 domain | actives 1.4% (n = 290,000) | binding response (% of control), % at 10 µM | bead-based flow cytometry, Alexa488-MEK5 binding to MEKK3; actives lie on both sides; 0 = blocked by unlabeled MEK5, 100 = vehicle | Q99759;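 active means binding response more than 3 SD above or below the average of its plate-row segment, actives on both sides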;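 further: Alexa488 bead fluorescence after subtracting the streptavidin-only scavenger bead signal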
MEKK2 mut-MEK5: signal of MEK5 binding to mutant human MEKK2 PB1 domain | bead flow cytometry, Alexa488-MEK5 binding to MEKK2 mutant | percent response, % at 10 µM | actives 0.35% (n = 290,000) | AID 1530; in the data active means percent response above about 24%, passing the limit was not always enough
PREPL inh: inhibitors of human prolyl oligopeptidase-like enzyme PREPL; Q4J6C6; recombinant PREPL, fluorescence polarization activity-based probe; inhibition, % at 5.96 µM; actives 0.68% (n = 320,000); in the data active means inhibition above about 43%;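 further: 0% = enzyme with DMSO and 100% = wells lacking enzyme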
UBC13 polyUb: human UBC13 polyubiquitination inhibition; UBC13 polyubiquitin chain formation, TR-FRET; inhibition, % at 20 µM; P61088; AID 485273; actives 0.47% (n = 330,000); in the data active means inhibition above about 45%, passing the limit was not always enough
Target sequence (P61088 whole entry, looked up): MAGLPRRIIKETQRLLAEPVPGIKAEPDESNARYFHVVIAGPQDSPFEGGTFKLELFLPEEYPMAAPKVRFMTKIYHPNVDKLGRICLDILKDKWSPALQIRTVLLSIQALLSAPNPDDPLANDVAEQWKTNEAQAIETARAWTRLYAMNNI
MEKK2 WT-MEK5: raises or lowers MEK5 binding to wildtype human MEKK2 PB1 domain; actives 1.1% (n = 290,000); AID 1531; bead flow cytometry, Alexa488-MEK5 binding to MEKK2 WT; actives lie on both sides; binding response (% of control), % at 10 µM; Q9Y2U5; in the data active means binding response below about 67% or above about 130%
MEKK2wt confirm: raises or lowers MEK5 binding to wildtype human MEKK2, retest. shares compounds with MEKK3 PB1 HTS. bead flow cytometry, Alexa488-MEK5 binding to MEKK2 WT; actives lie on both sides. binding response (% of control), % at 10 µM. actives 2.4% (n = 5,900). AID 1892; in the data active means binding response below about 16% or above about 210%; inactive means in between
MEKK2mut-MEK5: signal of MEK5 binding to mutant human MEKK2, retest; bead flow cytometry, Alexa488-MEK5 binding to MEKK2 mutant; shares compounds with MEKK3 PB1 HTS; percent response, % at 10 µM; AID 1893; actives 2% (n = 5,900); in the data active means percent response mostly above about 71%, no sharp cut-off; inactive means mostly below about 38%;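 further: higher means compound restores mutant binding toward wildtype level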
MEKK3 confirm: confirmation of inhibitors of MEK5 binding to human MEKK3. bead flow cytometry, Alexa488-MEK5 binding to MEKK3; active compounds read low. actives 1.8% (n = 5,900). binding response (% of control), % at 10 µM. shares compounds with MEKK3 PB1 HTS;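 active means binding response below 72% of control, or above a set upper limit, though filed actives all read lower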;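 further: 100% = DMSO only wells and 0% = binding blocked by excess unlabeled MEK5; lower values mean stronger disruption of MEK5 binding to MEKK3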
Numbers without * were called inactive; / = not tested or not shown; [ ] = another dose, or the depositor's remark. Rows were chosen to be rich in hits. Some 3.1% of all compounds tested hit in one or more screens of this group.

SMILES | ATG4B inh | MEKK3 PB1 HTS | MEKK2 mut-MEK5 | PREPL inh | UBC13 polyUb | MEKK2 WT-MEK5 | MEKK2wt confirm | MEKK2mut-MEK5 | MEKK3 confirm
COC(CNC(=O)C1CCN(C(=O)c2cc3oc(C)cc3n2Cc2c(F)cccc2Cl)CC1)OC | -15 | 100 | -1 | 42 | -1 | 102 | / | / | /
N#Cc1ccc(Cn2c(=O)c(C#N)c3n(c2=O)CCC3)cc1 | 1 | 0.0*[inhibitor] | -21 | 2 | 12 | 0.0*[inhibitor] | 106 | 6 | 104
CC(Oc1ccccc1)C(=O)N=C1SC2CS(=O)(=O)CC2N1Cc1ccccc1 (stereo not given) | -10 | 105 | 10 | 6 | -3 | 107 | / | / | /
COc1cc(OC)c(N(C)S(=O)(=O)c2cccc(C(=O)OCC(=O)c3c[nH]c4ccccc34)c2)cc1Cl | -5 | 95 | 1 | -23 | -3 | 99 | / | / | /
CC(C)(C)C1CCc2sc(C(=O)NNC(=O)CCl)cc2C1 (stereo not given) | 4 | 98 | -5 | / | / | 96 | / | / | /
Cn1nc(-c2ccc(Cl)cc2)c2cc(C(=O)NCCCN3CCCC3)sc21 | -1 | 105 | 21 | -64 | 40 | 201* | 176 | 37 | 106
COc1cc(C2NC(=S)NC3=C2CCc2ccccc23)cc(OC)c1OC (stereo not given) | -1 | 142* | 0 | 14 | 7 | 109 | 98 | 1 | 104
Cc1c(Cl)cccc1NC(=O)C1CCN(S(C)(=O)=O)CC1 | 5 | 104 | 254* | 3 | -5 | / | 104 | 2 | 106
Cc1ccc(NCC(=O)N/N=C/c2ccncc2)cc1 | -3 | 137* | 6 | -3 | 9 | 127 | 110 | 8 | 108
COc1ccc(NC(C)c2ccccc2)cc1 (stereo not given) | 1 | 100 | -6 | / | / | 94 | / | / | /
O=C(N/N=C/C=C\c1ccco1)c1ccccn1 | 0 | 112 | 4 | -1 | -11 | 104 | / | / | /
CCNC(=S)N(CCc1c(C)[nH]c2ccc(F)cc12)Cc1cccnc1 | -4 | 107 | 35* | -5 | 11 | 133 | 121 | 12 | 103
CCOC(=O)[C@@H]1[C@H]2COc3cc(OC)ccc3[C@H]2N2C(=O)N(c3ccc(OC)cc3)C(=O)[C@]12C | -6 | / | / | -95 | 2 | / | / | / | /
COc1ccc(NC(=O)CSCC(=O)N2c3ccccc3CCc3ccccc32)cc1 | -11 | 148* | -1 | 6 | 10 | 100 | 101 | -1 | 99
O=C(O)CCn1cc(-c2ccc(F)cc2)nc1-c1ccncc1 | 6 | / | / | 0 | 2 | / | / | / | /
COc1ccc(C#Cc2ccc3c(=O)c4ccccc4n(C)c3c2)cc1 | 1 | 97 | -5 | 2 | -3 | 79 | / | / | /
Nc1nc(NCC2CCCO2)nc(Nc2ccc(F)cc2)c1[N+](=O)[O-] (stereo not given) | 13 | 199* | 2 | 5 | -5 | 117 | 105 | 1 | 103
COc1ccc(CCNC(=O)CN2c3cccc4cccc(c34)S2(=O)=O)cc1OC | -9 | 98 | -4 | 1 | 4 | 97 | / | / | /
CCC1CCCCN1C(=O)COc1ccc(S(=O)(=O)N2CCOCC2)cc1Cl (stereo not given) | -11 | / | / | 14 | 4 | / | / | / | /
O=C(CSc1ccc2nnc(-c3ccc(F)cc3)n2n1)N1CCCc2ccccc21 | -14 | 134* | 0 | 8 | -9 | 102 | 101 | 5 | 104
O=C(/C=C/c1ccc(Cl)cc1)Nn1c(-c2cccs2)nc2ccccc2c1=O | 3 | 131* | 0 | -27 | -14 | 105 | 103 | 4 | 105
CCCCNC(=S)N(C)/N=C/c1ccc(OCC(=O)Nc2c(C)cc(C)cc2C)c(OC)c1 | -8 | 129* | -1 | -5 | 4 | 98 | 107 | 0 | 104
CCOC(=O)c1c(CSc2ccc(CC)cc2)oc2ccc(O)c(CN(C)C)c12 | 8 | 112 | 36* | 17 | 43 | 153* | 166 | 38 | 109
COc1ccc(S(=O)(=O)N2CCC(n3cnc4cc(C(F)(F)F)ccc43)CC2)cc1 | -22 | 126* | 4 | -5 | -3 | 107 | 105 | 1 | 103
O=C(Nc1nnc(-c2ccco2)o1)c1ccc(N2C(=O)CCC2=O)cc1 | 1 | 70*[inhibitor] | -2 | -12 | -6 | 87 | 95 | 2 | 106
SMILES | ATG4B inh | MEKK3 PB1 HTS | MEKK2 mut-MEK5 | PREPL inh | UBC13 polyUb | MEKK2 WT-MEK5 | MEKK2wt confirm | MEKK2mut-MEK5 | MEKK3 confirm
O=C(Nc1ccccc1-c1ccccc1)NC1CCN(C(=O)N2CCOCC2)CC1 | -3 | 122* | 4 | 3 | -4 | 120 | 107 | 10 | 102
CCOC(=O)N1CCN(c2nc(-c3ccccc3)c3ccccc3n2)CC1 | 2 | 99 | 1 | 1 | 18 | 95 | / | / | /
CCOc1ccccc1CN1CCN(C2CCN(c3ccccc3F)CC2)CC1CCO (stereo not given) | -7 | 75*[inhibitor] | -8 | 12 | 4 | 80 | 102 | -4 | 104
O=C(COC(=O)c1ccccc1OC(F)F)Nc1ccc2[nH]c(=O)[nH]c2c1 | 3 | / | / | -8 | -8 | / | / | / | /
C=COCCn1c(-c2nonc2N)nc2ccccc21 | 2 | 122* | 9 | 6 | -1 | 119 | 98 | 7 | 102
CN(C)S(=O)(=O)c1ccc(Cl)c(C(=O)Nc2ccc(S(=O)(=O)N3CCOCC3)cc2)c1 | 0 | 101 | -2 | -6 | 0 | 100 | / | / | /
CC(=O)c1ccc(S(=O)(=O)N(C)C(C)CCc2ccco2)cc1 (stereo not given) | 6 | 106 | 8 | / | -1 | 103 | / | / | /
COc1ccc2cc(C[C@@H]3CC[C@@H](CO)O3)ccc2c1 | -5 | / | / | / | / | / | / | / | /
Cc1ccc(CNC(=O)CCNS(=O)(=O)c2cccc3nsnc23)cc1 | -2 | 100 | 0 | -6 | 2 | 102 | / | / | /
